According to publication PMC7862700, “An all-to-all approach to the identification of sequence-specific readers for epigenetic DNA modifications on cytosine”:

Columns and labels:
Assay in all cases: DAPPL (digital affinity profiling via proximity ligation, sequencing); 10 mM Tris-HCl pH 7.5, 50 mM NaCl, 1 mM DTT, 4% glycerol, room temperature, 30 min; GST-TFs on glutathione beads, 16-mer random dsDNA library, 0.1% formaldehyde crosslink after washing; high values mean tight binding
FEV = target: T1, FEV (Homo sapiens, UniProt Q99581 1-238); conditions: protein: recombinant; tags: N-terminal GST; dsDNA, one strand shown
T1 sequence: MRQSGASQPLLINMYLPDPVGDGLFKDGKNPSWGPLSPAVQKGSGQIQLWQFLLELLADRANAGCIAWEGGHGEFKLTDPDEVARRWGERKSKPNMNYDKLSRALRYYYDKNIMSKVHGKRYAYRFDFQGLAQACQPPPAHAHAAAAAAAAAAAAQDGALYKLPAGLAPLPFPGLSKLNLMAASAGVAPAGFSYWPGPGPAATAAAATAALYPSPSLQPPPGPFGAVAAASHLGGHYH
In short: (§1)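 Yeast served to express human transcription factors as GST fusions, which were then captured on glutathione beads and labelled with DNA barcodes. Pooled with a tag-only sample, they were incubated with 200 nmole of a 16-mer random double-stranded DNA library for 30 min at room temperature in Tris/NaCl/DTT/glycerol buffer, washed, crosslinked with 0.1% formaldehyde, ligated by proximity, amplified by PCR and sequenced. Dividing each hexamer's read frequency for a factor by its frequency for the tag-only sample gives the binding signal.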

ETV5 = ETV5 (Homo sapiens, UniProt P41161 1-510); conditions: protein: recombinant; tags: N-terminal GST; dsDNA, one strand shown
Chain of ETV5 (P41161 whole entry): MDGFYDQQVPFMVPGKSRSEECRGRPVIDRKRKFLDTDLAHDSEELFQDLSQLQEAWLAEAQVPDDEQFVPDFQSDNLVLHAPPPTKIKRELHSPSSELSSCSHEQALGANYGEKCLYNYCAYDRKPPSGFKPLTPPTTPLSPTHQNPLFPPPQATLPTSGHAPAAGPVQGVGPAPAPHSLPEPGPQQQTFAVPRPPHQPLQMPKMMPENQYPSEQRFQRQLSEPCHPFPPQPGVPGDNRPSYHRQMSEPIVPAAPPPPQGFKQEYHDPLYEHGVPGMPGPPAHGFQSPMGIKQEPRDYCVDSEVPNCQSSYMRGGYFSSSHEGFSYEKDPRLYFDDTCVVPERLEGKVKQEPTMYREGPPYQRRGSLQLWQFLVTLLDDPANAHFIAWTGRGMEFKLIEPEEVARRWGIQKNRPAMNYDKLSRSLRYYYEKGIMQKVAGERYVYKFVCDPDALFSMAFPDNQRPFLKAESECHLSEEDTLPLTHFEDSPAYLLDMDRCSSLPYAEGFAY
In short: as §1

HSF1 = HSF1 (Homo sapiens, UniProt Q00613 1-529); conditions: protein: recombinant; tags: N-terminal GST; chain copies: 3; dsDNA, one strand shown
Chain of HSF1 (Q00613 whole entry): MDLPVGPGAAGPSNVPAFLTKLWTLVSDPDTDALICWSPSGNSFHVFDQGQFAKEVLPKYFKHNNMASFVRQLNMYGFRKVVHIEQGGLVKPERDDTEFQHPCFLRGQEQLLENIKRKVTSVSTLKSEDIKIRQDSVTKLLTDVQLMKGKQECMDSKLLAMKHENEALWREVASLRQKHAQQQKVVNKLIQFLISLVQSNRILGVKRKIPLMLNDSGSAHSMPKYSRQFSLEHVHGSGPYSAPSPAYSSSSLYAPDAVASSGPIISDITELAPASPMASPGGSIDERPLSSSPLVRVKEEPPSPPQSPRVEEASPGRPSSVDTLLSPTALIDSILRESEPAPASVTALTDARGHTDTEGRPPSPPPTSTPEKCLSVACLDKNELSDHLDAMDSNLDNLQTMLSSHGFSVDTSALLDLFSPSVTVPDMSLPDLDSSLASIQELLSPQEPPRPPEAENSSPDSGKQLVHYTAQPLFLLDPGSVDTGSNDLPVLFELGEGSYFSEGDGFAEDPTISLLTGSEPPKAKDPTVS
In short: as §1

SPIC = target: T2, SPIC (Homo sapiens, UniProt Q8N5J4 1-248); conditions: protein: recombinant; tags: N-terminal GST; dsDNA, one strand shown
T2 sequence: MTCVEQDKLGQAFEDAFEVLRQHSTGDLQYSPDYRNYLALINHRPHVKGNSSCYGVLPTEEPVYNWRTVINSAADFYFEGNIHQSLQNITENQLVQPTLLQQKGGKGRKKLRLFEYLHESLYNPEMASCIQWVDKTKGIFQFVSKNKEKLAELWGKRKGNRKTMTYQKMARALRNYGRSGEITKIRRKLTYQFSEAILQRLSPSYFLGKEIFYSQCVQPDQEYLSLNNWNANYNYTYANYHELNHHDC
In short: as §1

ELF4 = ELF4 (Homo sapiens, UniProt Q99607 1-663); conditions: protein: recombinant; tags: N-terminal GST; dsDNA, one strand shown
Chain of ELF4 (Q99607 whole entry): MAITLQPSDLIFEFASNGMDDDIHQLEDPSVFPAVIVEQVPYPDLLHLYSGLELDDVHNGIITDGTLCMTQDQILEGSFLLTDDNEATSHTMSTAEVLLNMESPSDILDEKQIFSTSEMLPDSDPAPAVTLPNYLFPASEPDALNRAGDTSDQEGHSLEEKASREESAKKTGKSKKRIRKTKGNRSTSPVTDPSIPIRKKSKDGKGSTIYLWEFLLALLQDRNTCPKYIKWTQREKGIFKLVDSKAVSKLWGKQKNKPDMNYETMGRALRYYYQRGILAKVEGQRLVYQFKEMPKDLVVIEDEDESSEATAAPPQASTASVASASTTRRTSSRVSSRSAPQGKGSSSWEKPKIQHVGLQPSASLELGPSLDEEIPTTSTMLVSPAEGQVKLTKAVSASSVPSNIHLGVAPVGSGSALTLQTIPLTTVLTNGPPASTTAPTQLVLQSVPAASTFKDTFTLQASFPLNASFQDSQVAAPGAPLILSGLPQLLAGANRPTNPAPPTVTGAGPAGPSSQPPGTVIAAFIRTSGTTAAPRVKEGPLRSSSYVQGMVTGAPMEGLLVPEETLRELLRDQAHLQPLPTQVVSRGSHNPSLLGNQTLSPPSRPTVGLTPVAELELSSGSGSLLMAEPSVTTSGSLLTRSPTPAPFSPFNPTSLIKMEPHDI
In short: as §1

ELK4 = target: T3, ELK4 (Homo sapiens, UniProt P28324-2 1-405); conditions: protein: recombinant; tags: N-terminal GST; dsDNA, one strand shown
T3 sequence: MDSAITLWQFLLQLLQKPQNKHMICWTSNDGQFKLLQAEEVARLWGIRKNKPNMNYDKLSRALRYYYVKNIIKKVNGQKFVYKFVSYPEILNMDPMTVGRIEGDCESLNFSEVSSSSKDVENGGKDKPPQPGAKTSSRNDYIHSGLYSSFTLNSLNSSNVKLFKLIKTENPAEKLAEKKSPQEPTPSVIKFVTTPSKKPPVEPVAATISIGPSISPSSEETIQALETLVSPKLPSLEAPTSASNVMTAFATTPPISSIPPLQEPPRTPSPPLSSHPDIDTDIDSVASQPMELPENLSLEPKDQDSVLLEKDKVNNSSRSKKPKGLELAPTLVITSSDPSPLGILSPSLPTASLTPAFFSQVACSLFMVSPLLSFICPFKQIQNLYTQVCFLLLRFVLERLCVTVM
In short: as §1

ETV2 = target: T4, ETV2 (Homo sapiens, UniProt O00321 1-342); conditions: protein: recombinant; tags: N-terminal GST; dsDNA, one strand shown
T4 sequence: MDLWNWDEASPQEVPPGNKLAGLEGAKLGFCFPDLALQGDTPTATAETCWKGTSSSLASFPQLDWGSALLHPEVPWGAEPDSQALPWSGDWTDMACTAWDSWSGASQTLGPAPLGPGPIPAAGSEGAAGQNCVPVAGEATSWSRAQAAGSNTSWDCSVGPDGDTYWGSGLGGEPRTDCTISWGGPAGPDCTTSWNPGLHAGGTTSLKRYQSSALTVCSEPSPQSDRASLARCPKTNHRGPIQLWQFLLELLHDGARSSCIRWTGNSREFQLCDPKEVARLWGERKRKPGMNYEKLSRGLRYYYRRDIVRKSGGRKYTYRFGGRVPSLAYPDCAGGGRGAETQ
In short: as §1

ELF3 = target: T5, ELF3 (Homo sapiens, UniProt P78545 1-371); conditions: protein: recombinant; tags: N-terminal GST; dsDNA, one strand shown
T5 sequence: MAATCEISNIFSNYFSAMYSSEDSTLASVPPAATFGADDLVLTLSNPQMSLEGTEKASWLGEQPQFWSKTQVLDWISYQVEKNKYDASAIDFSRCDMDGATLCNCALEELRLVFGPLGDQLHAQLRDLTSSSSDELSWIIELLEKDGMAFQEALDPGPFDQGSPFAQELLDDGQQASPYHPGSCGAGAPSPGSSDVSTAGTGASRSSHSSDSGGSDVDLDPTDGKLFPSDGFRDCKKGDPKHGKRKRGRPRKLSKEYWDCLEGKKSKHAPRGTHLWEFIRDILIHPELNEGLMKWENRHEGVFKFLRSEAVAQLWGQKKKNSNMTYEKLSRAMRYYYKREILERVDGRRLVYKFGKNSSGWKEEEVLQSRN
In short: as §1

CRX = CRX (Homo sapiens, UniProt O43186 1-299); conditions: protein: recombinant; tags: N-terminal GST; dsDNA, one strand shown
Chain of CRX (O43186 whole entry): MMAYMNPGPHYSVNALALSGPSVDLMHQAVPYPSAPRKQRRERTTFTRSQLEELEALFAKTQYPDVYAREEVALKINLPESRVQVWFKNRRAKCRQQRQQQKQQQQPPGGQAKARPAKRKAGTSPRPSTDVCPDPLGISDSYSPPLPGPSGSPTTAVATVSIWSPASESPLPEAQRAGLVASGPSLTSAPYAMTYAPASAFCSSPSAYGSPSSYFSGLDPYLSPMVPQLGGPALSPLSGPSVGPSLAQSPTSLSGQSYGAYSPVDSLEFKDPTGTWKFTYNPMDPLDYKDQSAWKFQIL
In short: as §1

ETV1 = ETV1 (Homo sapiens, UniProt P50549 1-477); conditions: protein: recombinant; tags: N-terminal GST; dsDNA, one strand shown
Chain of ETV1 (P50549 whole entry): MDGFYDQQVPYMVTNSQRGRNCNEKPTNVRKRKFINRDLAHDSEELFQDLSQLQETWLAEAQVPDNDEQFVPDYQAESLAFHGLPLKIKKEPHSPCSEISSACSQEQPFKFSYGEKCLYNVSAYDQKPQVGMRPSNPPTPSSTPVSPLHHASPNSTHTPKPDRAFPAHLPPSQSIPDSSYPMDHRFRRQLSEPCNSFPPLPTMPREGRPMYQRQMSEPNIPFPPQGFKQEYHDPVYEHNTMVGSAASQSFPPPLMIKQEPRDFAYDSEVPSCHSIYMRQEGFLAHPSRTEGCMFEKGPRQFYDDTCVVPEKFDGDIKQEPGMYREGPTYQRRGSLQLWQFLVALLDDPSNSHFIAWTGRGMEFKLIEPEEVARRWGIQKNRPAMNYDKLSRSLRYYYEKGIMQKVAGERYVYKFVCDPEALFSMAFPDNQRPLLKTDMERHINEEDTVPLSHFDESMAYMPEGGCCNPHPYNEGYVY
In short: as §1

ERF = target: T6, ERF (Homo sapiens, UniProt P50548 1-548); conditions: protein: recombinant; tags: N-terminal GST; dsDNA, one strand shown
T6 sequence: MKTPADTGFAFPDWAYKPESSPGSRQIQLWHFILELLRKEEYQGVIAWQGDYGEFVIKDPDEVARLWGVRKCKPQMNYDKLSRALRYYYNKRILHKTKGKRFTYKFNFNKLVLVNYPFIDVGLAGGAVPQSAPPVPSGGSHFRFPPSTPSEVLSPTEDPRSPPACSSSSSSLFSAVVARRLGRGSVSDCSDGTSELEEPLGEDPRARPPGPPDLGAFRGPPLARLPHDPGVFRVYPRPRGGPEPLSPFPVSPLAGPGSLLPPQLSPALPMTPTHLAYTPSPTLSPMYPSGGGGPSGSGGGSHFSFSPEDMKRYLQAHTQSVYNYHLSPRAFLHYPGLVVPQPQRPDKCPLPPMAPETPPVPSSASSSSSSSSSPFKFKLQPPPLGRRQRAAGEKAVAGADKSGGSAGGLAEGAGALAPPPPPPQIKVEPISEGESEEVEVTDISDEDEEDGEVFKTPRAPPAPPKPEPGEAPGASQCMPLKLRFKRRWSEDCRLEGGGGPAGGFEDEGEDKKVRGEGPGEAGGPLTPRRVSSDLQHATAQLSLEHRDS
In short: as §1

ETV3L = target: T7, ETV3L (Homo sapiens, UniProt Q6ZN32 1-361); conditions: protein: recombinant; tags: N-terminal GST; dsDNA, one strand shown
T7 sequence: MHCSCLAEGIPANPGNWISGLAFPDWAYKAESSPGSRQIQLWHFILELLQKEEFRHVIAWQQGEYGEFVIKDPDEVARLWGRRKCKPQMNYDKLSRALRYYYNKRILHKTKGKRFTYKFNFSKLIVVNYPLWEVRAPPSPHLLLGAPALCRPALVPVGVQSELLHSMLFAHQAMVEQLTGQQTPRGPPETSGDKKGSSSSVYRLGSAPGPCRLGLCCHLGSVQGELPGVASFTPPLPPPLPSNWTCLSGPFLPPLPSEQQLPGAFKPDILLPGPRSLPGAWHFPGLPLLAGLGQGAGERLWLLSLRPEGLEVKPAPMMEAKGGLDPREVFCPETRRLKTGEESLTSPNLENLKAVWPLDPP
In short: as §1

ETS2 = target: T8, ETS2 (Homo sapiens, UniProt P15036 1-469); conditions: protein: recombinant; tags: N-terminal GST; dsDNA, one strand shown
T8 sequence: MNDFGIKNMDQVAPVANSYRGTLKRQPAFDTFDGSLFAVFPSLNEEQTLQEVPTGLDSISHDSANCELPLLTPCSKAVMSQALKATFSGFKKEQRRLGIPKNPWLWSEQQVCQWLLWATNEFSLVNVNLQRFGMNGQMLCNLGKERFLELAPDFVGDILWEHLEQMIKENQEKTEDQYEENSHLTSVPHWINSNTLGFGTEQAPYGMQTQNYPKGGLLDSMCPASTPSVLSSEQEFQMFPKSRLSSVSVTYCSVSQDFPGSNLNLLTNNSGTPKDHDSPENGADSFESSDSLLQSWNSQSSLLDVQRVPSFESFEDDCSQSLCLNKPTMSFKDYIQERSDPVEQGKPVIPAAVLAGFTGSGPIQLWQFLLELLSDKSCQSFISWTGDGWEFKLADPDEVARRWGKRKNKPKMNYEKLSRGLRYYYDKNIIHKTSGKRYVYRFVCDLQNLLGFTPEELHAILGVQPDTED
In short: as §1

SPDEF = target: T9, SPDEF (Homo sapiens, UniProt O95238 1-335); conditions: protein: recombinant; tags: N-terminal GST; dsDNA, one strand shown
T9 sequence: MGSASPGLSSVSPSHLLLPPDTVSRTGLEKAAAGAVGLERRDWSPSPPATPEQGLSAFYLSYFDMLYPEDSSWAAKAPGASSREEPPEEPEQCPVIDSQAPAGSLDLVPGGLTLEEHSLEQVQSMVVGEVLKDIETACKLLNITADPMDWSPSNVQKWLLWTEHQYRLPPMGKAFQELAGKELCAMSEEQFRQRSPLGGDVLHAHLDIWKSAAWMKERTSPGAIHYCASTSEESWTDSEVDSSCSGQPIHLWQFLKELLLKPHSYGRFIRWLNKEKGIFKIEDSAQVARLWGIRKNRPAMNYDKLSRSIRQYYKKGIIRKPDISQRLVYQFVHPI
In short: as §1

ETV7 = target: T10, ETV7 (Homo sapiens, UniProt Q9Y603 1-341); conditions: protein: recombinant; tags: N-terminal GST; dsDNA, one strand shown
T10 sequence: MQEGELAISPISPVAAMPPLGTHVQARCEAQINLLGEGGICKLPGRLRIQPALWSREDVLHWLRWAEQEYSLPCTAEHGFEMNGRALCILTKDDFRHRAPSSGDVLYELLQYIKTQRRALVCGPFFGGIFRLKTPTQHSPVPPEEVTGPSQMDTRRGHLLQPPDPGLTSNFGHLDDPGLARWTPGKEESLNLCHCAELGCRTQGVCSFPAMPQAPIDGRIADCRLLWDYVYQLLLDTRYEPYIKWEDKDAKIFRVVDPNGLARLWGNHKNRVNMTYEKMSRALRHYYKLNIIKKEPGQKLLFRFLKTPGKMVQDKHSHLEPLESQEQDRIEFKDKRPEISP
In short: as §1

ELF5 = target: T11, ELF5 (Homo sapiens, UniProt Q9UKW6-2 1-255); conditions: protein: recombinant; tags: N-terminal GST; dsDNA, one strand shown
T11 sequence: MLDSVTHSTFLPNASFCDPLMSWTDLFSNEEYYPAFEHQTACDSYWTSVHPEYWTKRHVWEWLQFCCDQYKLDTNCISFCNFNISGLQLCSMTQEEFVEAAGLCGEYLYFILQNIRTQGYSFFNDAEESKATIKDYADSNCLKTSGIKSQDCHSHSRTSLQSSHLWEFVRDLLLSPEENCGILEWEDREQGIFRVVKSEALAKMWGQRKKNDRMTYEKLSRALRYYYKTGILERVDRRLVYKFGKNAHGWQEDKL
In short: as §1

ETV3 = target: T12, ETV3 (Homo sapiens, UniProt P41162-2 1-143); conditions: protein: recombinant; tags: N-terminal GST; dsDNA, one strand shown
T12 sequence: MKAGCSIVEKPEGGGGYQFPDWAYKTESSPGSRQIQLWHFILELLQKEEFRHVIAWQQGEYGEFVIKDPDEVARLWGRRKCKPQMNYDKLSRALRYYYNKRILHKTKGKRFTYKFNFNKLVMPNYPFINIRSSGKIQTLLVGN
In short: as §1

ETV6 = ETV6 (Homo sapiens, UniProt P41212 1-452); conditions: protein: recombinant; tags: N-terminal GST; dsDNA, one strand shown
Chain of ETV6 (P41212 whole entry): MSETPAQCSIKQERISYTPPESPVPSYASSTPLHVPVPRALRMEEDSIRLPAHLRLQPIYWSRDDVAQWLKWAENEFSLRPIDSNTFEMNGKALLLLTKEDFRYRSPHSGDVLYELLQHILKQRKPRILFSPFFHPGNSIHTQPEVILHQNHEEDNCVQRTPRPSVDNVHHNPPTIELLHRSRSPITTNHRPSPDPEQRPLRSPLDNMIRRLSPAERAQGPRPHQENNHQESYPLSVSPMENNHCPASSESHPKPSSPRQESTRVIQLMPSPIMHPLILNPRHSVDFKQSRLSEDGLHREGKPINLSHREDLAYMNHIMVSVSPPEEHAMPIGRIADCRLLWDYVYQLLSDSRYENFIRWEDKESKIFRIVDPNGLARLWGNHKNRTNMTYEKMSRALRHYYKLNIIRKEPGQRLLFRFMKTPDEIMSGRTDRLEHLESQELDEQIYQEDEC
In short: as §1

Sequence	binding signal (FEV)	binding signal (ETV5)	binding signal (HSF1)	binding signal (SPIC)	binding signal (ELF4)	binding signal (ELK4)	binding signal (ETV2)	binding signal (ELF3)	binding signal (CRX)	binding signal (ETV1)	binding signal (ERF)	binding signal (ETV3L)	binding signal (ETS2)	binding signal (SPDEF)	binding signal (ETV7)	binding signal (ELF5)	binding signal (ETV3)	binding signal (ETV6)
ATGACT	1.4 fold enrichment (6-mer frequency, TF over GST control)	1.43 fold enrichment (6-mer frequency, TF over GST control)	1.21 fold enrichment (6-mer frequency, TF over GST control)	1.47 fold enrichment (6-mer frequency, TF over GST control)	1.41 fold enrichment (6-mer frequency, TF over GST control)	1.39 fold enrichment (6-mer frequency, TF over GST control)	1.41 fold enrichment (6-mer frequency, TF over GST control)	1.46 fold enrichment (6-mer frequency, TF over GST control)	1.25 fold enrichment (6-mer frequency, TF over GST control)	1.36 fold enrichment (6-mer frequency, TF over GST control)	1.36 fold enrichment (6-mer frequency, TF over GST control)	1.47 fold enrichment (6-mer frequency, TF over GST control)	1.42 fold enrichment (6-mer frequency, TF over GST control)	1.29 fold enrichment (6-mer frequency, TF over GST control)	1.38 fold enrichment (6-mer frequency, TF over GST control)	1.32 fold enrichment (6-mer frequency, TF over GST control)	1.27 fold enrichment (6-mer frequency, TF over GST control)	1.3 fold enrichment (6-mer frequency, TF over GST control)
CCATTT	1.5 fold enrichment (6-mer frequency, TF over GST control)	1.47 fold enrichment (6-mer frequency, TF over GST control)	1.01 fold enrichment (6-mer frequency, TF over GST control)	1.42 fold enrichment (6-mer frequency, TF over GST control)	1.32 fold enrichment (6-mer frequency, TF over GST control)	1.41 fold enrichment (6-mer frequency, TF over GST control)	1.38 fold enrichment (6-mer frequency, TF over GST control)	1.28 fold enrichment (6-mer frequency, TF over GST control)	1.01 fold enrichment (6-mer frequency, TF over GST control)	1.36 fold enrichment (6-mer frequency, TF over GST control)	1.32 fold enrichment (6-mer frequency, TF over GST control)	1.25 fold enrichment (6-mer frequency, TF over GST control)	1.41 fold enrichment (6-mer frequency, TF over GST control)	1.21 fold enrichment (6-mer frequency, TF over GST control)	1.24 fold enrichment (6-mer frequency, TF over GST control)	1.31 fold enrichment (6-mer frequency, TF over GST control)	1.34 fold enrichment (6-mer frequency, TF over GST control)	1.34 fold enrichment (6-mer frequency, TF over GST control)
